# Screening results: PubChem BioAssay, National Center for Advancing Translational Sciences (NCATS)
# A selection: hits, their analogues and other compounds. The true share with any hit is near 6.5%.
# MARV entry inh = blocks Marburg virus binding to or entry into cells; 1.8% of 300,000 active; Potency, µM (highest dose often 37.8 µM), for the others: top-dose activity change, negative = inhibition, usual class: inhibitors; Marburg virus pseudotyped entry inhibition, cell reporter; calls by dose curve; tested in HEK293 cells; note: potency is the fitted concentration of half-maximal effect
# Lassa entry inh = blocks Lassa virus binding to or entry into cells. Potency, µM (top dose mostly 37.9 µM), inactives show at the top dose activity change, negative = inhibition, hits mostly inhibitors. 1.2% of 300,000 active. AID 540256. Lassa virus pseudotype entry inhibition, cell reporter; calls by dose curve; tested in HEK293 cells; note: potency is the fitted concentration of half-maximal effect; nearly all actives have a fitted effect of over 50% in size
# HCMV inh = human cytomegalovirus inhibition | HFF cells, HCMV-luciferase reporter, 72 h; hits give low values | activity change, negative = inhibition, % at 57.5 µM | 4.5% of 410,000 active | AID 1259415; in the data active = activity change below about -60%; inconclusive = no clear call, values can overlap the other calls; inactive = above about -39%
#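 Screen run at 2 compound doses on HFFs infected with reporter HCMV, MOI 1 PFU/cell. Luciferase activity from cell lysates at 72 h post infection gave inhibition relative to buffer-only and Salinomycin wells.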
# Vaccinia Venus = vaccinia inhibition (Venus reporter); Vaccinia virus Venus reporter expression, fluorescence; Potency, µM (highest dose often 36.5 µM), for inactives: at the top dose activity change, negative = inhibition, usual class: inhibitors; 0.46% of 330,000 active; AID 720580; calls by dose curve; tested in A549 cells; note: potency is the fitted concentration of half-maximal effect; nearly all actives have a fitted effect of over 30% in size
# Vaccinia mCherry = vaccinia inhibition (mCherry reporter) | Vaccinia virus mCherry reporter infection, fluorescence | Potency, µM (doses to about 36.5 µM), for the others: at the highest dose activity change, negative = inhibition, usual class: inhibitors | 0.63% of 310,000 active | AID 720579; calls by dose curve; tested in A549 cells; note: potency is the fitted concentration of half-maximal effect; nearly all actives have a fitted effect of over 35% in size
# FMDV antiviral = antivirals against foot and mouth disease virus; FMDV antiviral cell-based qHTS; Potency, µM (doses to about 57.9 µM), without a hit: top-dose activity change, negative = inhibition, hits mostly inhibitors; 1.2% of 410,000 active; calls by dose curve; tested in HEK293T cells; note: read-out not given here; potency is the fitted concentration of half-maximal effect; nearly all actives have a fitted effect of over 45% in size
# * marks the source's active call; other numbers are inactive results; i = inactive; ? = inconclusive; / = no result shown; [ ] = dose if it differs, or a comment. % is set by controls: 0 for no effect and ±100 for the full control effect.
SMILES,MARV entry inh,Lassa entry inh,HCMV inh,Vaccinia Venus,Vaccinia mCherry,FMDV antiviral
Cc1ccc(NC(=O)C2CCN(S(=O)(=O)c3ccc(N4CCCC4=O)cc3)CC2)cc1Cl,?,?,-86*,-17%,-10%,-28%
COc1ccc(O[C@@H]2[C@H](O)CO[C@H]2/C=C/C#Cc2ccccc2)cc1,8%[14.2 µM],/,/,/,/,/
Cc1ccc(Nc2nnc(SCC(=O)Nc3cccc(S(=O)(=O)NC4=NCCCCC4)c3)s2)c(C)c1,?,?,-13,-20%,-16%,32µM*
Cc1cc(=O)n2[nH]c(-c3ccc(C(C)(C)C)cc3)cc2n1,?,?,-63*,/,/,-23%
CC(C)c1ccc(S(=O)(=O)N2CCN(C(C)C(=O)N3CCCC3)CC2)cc1 (centres undefined),18%,?,-70*,-17%,-16%,-18%
Cc1ccc2c(c1)Cc1nc3ccccc3nc1-2,6.3µM*,?,67,-6%,i,-72%
COc1cccc(Cn2c(=O)c(C)nc3cnc(N(C)C)nc32)c1,/,/,/,/,/,-9%
Cn1c(/C=C/c2ccc(Br)cc2)c([N+](=O)[O-])c(=O)n(C)c1=O,?,?,-100*,?,13µM*,16µM*
CC(=O)Nc1cc(OC(C)=O)c2nonc2c1OC(C)=O,?,?,-104*,7.9µM*,7.9µM*,?
COC(=O)C12CC3=CCC4C(=O)N(c5ccccc5)C(=O)C4C3Cc3ccccc3[C@H]1CNC2=O (some centres undefined),5%[14.2 µM],/,/,/,/,/
Cn1c(C(=O)N2CCCC2)cc2c(=O)n(C)c3ccccc3c21,/,/,-7,/,/,-2%
COCCNC(C)(CCCCC(=O)O)c1nnnn1-c1c(C)cccc1Cl (centres undefined),/,/,-9,/,/,/
Cc1ccc2nc(C(Cl)(Cl)Cl)nc(N/N=C/c3ccc([N+](=O)[O-])cc3)c2c1,10%[46.1 µM],25%,-28,4%,i,22µM*
CC(=O)O[C@@]12CO[C@@H]1C[C@H](O)[C@@]1(C)C(=O)[C@H](O)C3=C(C)[C@@H](OC(=O)[C@H](O)[C@@H](NC(=O)OC(C)(C)C)c4ccccc4)C[C@@](O)([C@@H](OC(=O)c4ccccc4)[C@H]21)C3(C)C,/,/,/,?,i,/
COCCCNC(=O)c1ccc2nc(Cc3ccc(OC)cc3)oc2c1,?,?,140,-15%,-16%,9%
Nc1[nH]c(=S)[nH]c(=O)c1N=O,/,/,/,7%,13%,/
CCOc1cc(Br)c(COc2ccc(C)nc2[N+](=O)[O-])cc1OCC,?,?,-90*,4%,-15%,-20%
Cc1[nH]c2ccccc2c1CCNC(=O)c1ccc2c(c1[N+](=O)[O-])C(=O)c1ccccc1C2=O,?,?,-75*,127%,1%,-18%
Cc1cc2c(c(-c3cnccn3)c1)OC(CNC(=O)c1cc(C(C)C)[nH]n1)C2 (centres undefined),/,/,/,-17%,i,-10%
O=C(CNC(=O)c1cccnc1)c1ccc(F)cc1,/,/,/,-7%,-16%,/
CC(=O)Nc1ccc(N/C(C)=C/C(=O)c2cccnc2)cc1,-2%,18%,-61*,-11%,4%,10%
CCCNC(=O)OC[C@H]1O[C@H](CCO/N=C(\C)CCN2CCCCc3nc(C)c(C)cc32)C=C[C@@H]1Oc1ccc(OC)cc1,-26%[14.2 µM],/,/,/,/,/
Cc1nc(SCc2ccccc2C)n[nH]1,28%,5%,37,/,/,31%
COc1ccc(NS(=O)(=O)c2cccc(NC(=O)c3ccc(Cl)nc3)c2)cc1,?,5µM*,-89*,?,-11%,32µM*
CN(CCC#N)Cc1cc(=O)oc2ccc3ccccc3c12,-15%[46.1 µM],21%[46.1 µM],-62*,0%,i,-24%
COc1cc2oc(-c3ccc(O)cc3)cc(=O)c2c(O)c1OC,/,/,-110*,-20%,-5%,34%
CC(C)C1C(c2ccccc2)N(C)C(c2ccccc2)CC1(O)c1ccccc1 (centres undefined),15µM*,?,?,-24%,?,-30%
N#CC1(NC(=O)Cn2ncc(Cl)c(Cl)c2=O)CCCCC1,?,?,-14,?,?,?
COC(=O)CC(=O)CC(NS(=O)(=O)c1ccc(C)cc1)c1ccccc1 (centres undefined),/,/,63,/,/,/
COC(=O)C1=CN(c2ccc(F)cc2)C(N)=C(C#N)C1c1ccc(-c2ccccc2)cc1 (centres undefined),/,/,-13,-29%,?,0%
